The values that follow come from PMC7862700, “An all-to-all approach to the identification of sequence-specific readers for epigenetic DNA modifications on cytosine”.

Experiment in all cases: DAPPL (digital affinity profiling via proximity ligation, sequencing); 10 mM Tris-HCl pH 7.5, 50 mM NaCl, 1 mM DTT, 4% glycerol, room temperature, 30 min; GST-TFs on glutathione beads, 16-mer random dsDNA library, 0.1% formaldehyde crosslink after washing; high values mean tight binding
One assay has as its target T1, FLI1 (Homo sapiens, UniProt Q01543 1-452).
T1 sequence: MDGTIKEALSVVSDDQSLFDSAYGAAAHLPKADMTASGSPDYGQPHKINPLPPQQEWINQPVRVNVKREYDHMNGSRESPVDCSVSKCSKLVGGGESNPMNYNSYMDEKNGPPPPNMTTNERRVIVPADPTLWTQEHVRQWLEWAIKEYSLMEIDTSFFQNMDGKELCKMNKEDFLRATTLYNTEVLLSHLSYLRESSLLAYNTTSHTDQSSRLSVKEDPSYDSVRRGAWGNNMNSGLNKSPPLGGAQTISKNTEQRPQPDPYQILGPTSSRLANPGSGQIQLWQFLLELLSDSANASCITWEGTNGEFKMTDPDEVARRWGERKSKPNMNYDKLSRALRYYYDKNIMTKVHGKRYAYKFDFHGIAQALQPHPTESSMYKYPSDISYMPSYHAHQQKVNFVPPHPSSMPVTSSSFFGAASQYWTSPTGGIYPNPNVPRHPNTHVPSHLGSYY
Conditions: protein: recombinant; tags: N-terminal GST; dsDNA, one strand shown. The method in brief: (§1)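 Binding signal is each hexamer's read frequency for a factor divided by its frequency in the tag-only sample. The factors were GST-fused human transcription factors from yeast, captured on glutathione beads, DNA-barcoded and pooled with that sample. Pools were incubated with 200 nmole of a random double-stranded 16-mer DNA library in Tris/NaCl/DTT/glycerol buffer at room temperature for 30 min, then washed, crosslinked with 0.1% formaldehyde, proximity-ligated with BsaI/T4 ligase (1 h, 37 °C), PCR-amplified and sequenced on an Illumina NextSeq500.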

The target of another assay is T2, ELK1 (Homo sapiens, UniProt P19419 1-428).
T2 sequence: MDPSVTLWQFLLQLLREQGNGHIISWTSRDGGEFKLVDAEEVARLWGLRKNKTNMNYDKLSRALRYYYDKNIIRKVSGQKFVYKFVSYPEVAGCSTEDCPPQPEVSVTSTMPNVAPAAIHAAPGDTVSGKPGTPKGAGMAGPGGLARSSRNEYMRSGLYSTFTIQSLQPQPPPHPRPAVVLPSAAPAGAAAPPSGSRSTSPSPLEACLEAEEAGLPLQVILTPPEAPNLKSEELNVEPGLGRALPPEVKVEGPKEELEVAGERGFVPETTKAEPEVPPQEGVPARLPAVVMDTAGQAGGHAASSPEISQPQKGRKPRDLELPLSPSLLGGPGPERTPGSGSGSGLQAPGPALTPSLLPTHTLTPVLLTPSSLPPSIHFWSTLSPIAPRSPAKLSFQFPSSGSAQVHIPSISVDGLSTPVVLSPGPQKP
Conditions: protein: recombinant; tags: N-terminal GST; dsDNA, one strand shown. In short, it runs like this: as §1

Another assay addresses T3, GABPA (Homo sapiens, UniProt Q06546 1-454).
T3 sequence: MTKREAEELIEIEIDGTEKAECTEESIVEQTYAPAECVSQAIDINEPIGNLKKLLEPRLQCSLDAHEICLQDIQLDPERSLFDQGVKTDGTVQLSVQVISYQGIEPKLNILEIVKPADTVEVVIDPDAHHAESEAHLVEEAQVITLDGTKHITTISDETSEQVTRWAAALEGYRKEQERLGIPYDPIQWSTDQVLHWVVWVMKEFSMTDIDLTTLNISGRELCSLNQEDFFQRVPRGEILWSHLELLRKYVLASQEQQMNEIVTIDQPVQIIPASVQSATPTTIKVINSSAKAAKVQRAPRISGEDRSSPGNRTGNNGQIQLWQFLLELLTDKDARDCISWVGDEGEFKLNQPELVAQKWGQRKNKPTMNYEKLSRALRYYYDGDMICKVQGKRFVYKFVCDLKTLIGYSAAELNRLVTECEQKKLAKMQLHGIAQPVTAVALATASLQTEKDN
Conditions: protein: recombinant; tags: N-terminal GST; dsDNA, one strand shown. The method in brief: as §1

The target of a further assay is T4, ERG (Homo sapiens, UniProt P11308 1-479).
T4 sequence: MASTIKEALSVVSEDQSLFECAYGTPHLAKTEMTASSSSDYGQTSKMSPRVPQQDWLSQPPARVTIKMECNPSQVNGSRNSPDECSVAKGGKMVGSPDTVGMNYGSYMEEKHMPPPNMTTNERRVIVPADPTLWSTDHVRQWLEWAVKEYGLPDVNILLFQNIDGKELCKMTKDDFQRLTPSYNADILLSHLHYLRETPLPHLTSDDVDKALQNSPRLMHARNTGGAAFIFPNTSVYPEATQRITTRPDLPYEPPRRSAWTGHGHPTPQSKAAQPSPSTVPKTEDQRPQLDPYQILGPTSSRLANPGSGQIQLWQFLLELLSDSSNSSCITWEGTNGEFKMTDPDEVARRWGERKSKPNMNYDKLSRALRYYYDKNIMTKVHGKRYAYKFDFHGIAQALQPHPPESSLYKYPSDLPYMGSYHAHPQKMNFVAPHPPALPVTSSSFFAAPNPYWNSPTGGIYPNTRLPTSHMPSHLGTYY
To be noted: protein: recombinant; tags: N-terminal GST; dsDNA, one strand shown. In short, it runs like this: as §1

Another assay has as its target ELF1 (Homo sapiens, UniProt P32519 1-619). Conditions: protein: recombinant; tags: N-terminal GST; dsDNA, one strand shown. In short, it runs like this: as §1
For another assay, the target named is T5, EHF (Homo sapiens, UniProt Q9NZC4 1-300).
T5 sequence: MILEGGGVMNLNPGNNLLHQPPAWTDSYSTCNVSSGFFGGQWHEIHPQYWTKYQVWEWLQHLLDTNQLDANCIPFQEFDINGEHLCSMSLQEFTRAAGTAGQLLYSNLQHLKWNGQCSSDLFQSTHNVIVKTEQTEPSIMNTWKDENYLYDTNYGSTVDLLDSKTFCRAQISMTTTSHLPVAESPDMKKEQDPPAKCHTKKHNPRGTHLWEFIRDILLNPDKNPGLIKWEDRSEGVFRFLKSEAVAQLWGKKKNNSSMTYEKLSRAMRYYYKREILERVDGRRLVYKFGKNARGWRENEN
To be noted: protein: recombinant; tags: N-terminal GST; dsDNA, one strand shown. In short, it runs like this:
as §1

In another assay the target is SPI1 (Homo sapiens, UniProt P17947 1-270). To be noted: protein: recombinant; tags: N-terminal GST; dsDNA, one strand shown. The method in brief: as §1
In another assay the target is SPIB (Homo sapiens, UniProt Q01892 1-262). Conditions: protein: recombinant; tags: N-terminal GST; dsDNA, one strand shown. In short, it runs like this: as §1
In another assay the target is T6, ELK3 (Homo sapiens, UniProt P41970 1-407).
T6 sequence: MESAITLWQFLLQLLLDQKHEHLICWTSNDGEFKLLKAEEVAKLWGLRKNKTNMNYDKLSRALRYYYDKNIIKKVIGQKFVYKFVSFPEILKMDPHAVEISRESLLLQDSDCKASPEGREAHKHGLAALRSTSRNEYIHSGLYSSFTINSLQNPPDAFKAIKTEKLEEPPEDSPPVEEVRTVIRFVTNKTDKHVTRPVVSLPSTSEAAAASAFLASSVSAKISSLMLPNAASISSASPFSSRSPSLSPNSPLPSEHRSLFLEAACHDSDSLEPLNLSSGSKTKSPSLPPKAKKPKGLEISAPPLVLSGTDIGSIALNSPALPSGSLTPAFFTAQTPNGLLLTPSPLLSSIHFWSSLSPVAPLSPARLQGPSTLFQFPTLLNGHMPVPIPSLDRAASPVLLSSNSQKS
Conditions: protein: recombinant; tags: N-terminal GST; dsDNA, one strand shown. In short, it runs like this:
as §1

Another assay deals with T7, FEV (Homo sapiens, UniProt Q99581 1-238).
T7 sequence: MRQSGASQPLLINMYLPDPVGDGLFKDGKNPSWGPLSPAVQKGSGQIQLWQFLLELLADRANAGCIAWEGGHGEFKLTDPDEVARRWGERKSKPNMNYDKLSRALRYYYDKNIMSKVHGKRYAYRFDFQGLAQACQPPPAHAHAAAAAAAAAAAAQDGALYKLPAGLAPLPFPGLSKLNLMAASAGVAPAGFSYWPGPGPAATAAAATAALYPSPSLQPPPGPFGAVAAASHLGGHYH
Conditions: protein: recombinant; tags: N-terminal GST; dsDNA, one strand shown. The method in brief: as §1

For another assay, the target named is ETV5 (Homo sapiens, UniProt P41161 1-510). Conditions: protein: recombinant; tags: N-terminal GST; dsDNA, one strand shown. The method in brief: as §1
The next assay deals with HSF1 (Homo sapiens, UniProt Q00613 1-529). To be noted: protein: recombinant; tags: N-terminal GST; chain copies: 3; dsDNA, one strand shown. In short, it runs like this: as §1
Another assay addresses T8, SPIC (Homo sapiens, UniProt Q8N5J4 1-248).
T8 sequence: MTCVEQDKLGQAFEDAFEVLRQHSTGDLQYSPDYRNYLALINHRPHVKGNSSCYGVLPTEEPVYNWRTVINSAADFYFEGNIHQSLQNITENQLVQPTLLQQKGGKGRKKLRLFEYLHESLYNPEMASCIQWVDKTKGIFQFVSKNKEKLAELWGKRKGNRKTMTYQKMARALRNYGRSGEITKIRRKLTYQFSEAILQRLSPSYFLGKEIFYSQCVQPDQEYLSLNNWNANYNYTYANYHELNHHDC
To be noted: protein: recombinant; tags: N-terminal GST; dsDNA, one strand shown. The method in brief: as §1

For the next assay, the target named is ELF4 (Homo sapiens, UniProt Q99607 1-663). To be noted: protein: recombinant; tags: N-terminal GST; dsDNA, one strand shown. In short, it runs like this:
as §1

The target of the next assay is T9, ELK4 (Homo sapiens, UniProt P28324-2 1-405).
T9 sequence: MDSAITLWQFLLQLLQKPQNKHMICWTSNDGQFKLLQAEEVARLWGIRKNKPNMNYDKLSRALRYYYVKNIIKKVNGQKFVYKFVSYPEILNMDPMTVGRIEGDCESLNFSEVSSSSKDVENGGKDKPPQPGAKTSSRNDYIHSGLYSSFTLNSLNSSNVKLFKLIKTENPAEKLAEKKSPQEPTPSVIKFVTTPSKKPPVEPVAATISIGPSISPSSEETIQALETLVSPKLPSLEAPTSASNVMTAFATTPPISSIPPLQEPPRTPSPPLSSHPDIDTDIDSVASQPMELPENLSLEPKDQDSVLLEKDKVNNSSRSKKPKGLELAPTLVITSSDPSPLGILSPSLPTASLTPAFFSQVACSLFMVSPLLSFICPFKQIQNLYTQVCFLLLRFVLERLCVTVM
Conditions: protein: recombinant; tags: N-terminal GST; dsDNA, one strand shown. In short, it runs like this: as §1

For the next assay, the target named is T10, ETV2 (Homo sapiens, UniProt O00321 1-342).
T10 sequence: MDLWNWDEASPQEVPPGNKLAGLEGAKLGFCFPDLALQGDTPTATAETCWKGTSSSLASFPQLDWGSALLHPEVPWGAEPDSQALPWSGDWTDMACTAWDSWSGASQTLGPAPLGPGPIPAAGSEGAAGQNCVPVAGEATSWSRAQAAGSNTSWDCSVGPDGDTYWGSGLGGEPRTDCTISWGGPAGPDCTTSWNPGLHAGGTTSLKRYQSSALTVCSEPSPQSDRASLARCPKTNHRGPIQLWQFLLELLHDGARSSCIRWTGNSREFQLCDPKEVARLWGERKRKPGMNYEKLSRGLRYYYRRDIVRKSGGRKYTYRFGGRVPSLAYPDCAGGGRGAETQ
Conditions: protein: recombinant; tags: N-terminal GST; dsDNA, one strand shown. The method in brief:
as §1

Another assay has as its target T11, ELF3 (Homo sapiens, UniProt P78545 1-371).
T11 sequence: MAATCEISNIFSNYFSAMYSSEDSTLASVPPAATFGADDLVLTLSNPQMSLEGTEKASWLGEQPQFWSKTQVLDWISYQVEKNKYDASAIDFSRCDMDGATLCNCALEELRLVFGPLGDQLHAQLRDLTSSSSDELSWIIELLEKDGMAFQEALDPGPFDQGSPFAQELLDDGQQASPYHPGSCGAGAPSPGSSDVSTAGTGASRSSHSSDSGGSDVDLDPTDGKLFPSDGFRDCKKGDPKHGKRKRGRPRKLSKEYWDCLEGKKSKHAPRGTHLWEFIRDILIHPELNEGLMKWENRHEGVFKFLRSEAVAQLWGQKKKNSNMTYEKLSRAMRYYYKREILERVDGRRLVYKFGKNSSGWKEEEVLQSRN
To be noted: protein: recombinant; tags: N-terminal GST; dsDNA, one strand shown. In short, it runs like this:
as §1

A further assay has as its target CRX (Homo sapiens, UniProt O43186 1-299). Conditions: protein: recombinant; tags: N-terminal GST; dsDNA, one strand shown. The method in brief: as §1
For the next assay, the target named is ETV1 (Homo sapiens, UniProt P50549 1-477). To be noted: protein: recombinant; tags: N-terminal GST; dsDNA, one strand shown. The method in brief:
as §1

Sequence of CRX (O43186 whole entry): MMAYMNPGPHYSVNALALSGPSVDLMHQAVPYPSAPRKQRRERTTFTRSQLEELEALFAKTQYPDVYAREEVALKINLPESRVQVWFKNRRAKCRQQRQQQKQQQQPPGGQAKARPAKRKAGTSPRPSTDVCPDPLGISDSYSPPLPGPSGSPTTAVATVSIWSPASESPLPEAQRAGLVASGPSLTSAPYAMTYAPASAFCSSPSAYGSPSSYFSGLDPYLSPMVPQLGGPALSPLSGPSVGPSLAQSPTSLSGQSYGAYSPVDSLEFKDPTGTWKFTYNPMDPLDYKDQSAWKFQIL
Sequence of ETV1 (P50549 whole entry): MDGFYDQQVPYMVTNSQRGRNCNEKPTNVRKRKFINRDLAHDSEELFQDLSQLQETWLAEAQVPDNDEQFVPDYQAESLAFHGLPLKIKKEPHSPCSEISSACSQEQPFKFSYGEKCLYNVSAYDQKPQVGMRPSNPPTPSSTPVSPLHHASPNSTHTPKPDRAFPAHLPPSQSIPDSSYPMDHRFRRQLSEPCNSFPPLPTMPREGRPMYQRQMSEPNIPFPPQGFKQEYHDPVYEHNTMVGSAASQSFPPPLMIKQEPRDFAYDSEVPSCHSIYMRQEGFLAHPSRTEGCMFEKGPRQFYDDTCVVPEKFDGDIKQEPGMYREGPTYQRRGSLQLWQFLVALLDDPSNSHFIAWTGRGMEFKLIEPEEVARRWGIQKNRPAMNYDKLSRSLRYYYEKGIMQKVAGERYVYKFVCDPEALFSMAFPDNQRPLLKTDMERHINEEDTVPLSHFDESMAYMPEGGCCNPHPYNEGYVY
Sequence of ELF4 (Q99607 whole entry): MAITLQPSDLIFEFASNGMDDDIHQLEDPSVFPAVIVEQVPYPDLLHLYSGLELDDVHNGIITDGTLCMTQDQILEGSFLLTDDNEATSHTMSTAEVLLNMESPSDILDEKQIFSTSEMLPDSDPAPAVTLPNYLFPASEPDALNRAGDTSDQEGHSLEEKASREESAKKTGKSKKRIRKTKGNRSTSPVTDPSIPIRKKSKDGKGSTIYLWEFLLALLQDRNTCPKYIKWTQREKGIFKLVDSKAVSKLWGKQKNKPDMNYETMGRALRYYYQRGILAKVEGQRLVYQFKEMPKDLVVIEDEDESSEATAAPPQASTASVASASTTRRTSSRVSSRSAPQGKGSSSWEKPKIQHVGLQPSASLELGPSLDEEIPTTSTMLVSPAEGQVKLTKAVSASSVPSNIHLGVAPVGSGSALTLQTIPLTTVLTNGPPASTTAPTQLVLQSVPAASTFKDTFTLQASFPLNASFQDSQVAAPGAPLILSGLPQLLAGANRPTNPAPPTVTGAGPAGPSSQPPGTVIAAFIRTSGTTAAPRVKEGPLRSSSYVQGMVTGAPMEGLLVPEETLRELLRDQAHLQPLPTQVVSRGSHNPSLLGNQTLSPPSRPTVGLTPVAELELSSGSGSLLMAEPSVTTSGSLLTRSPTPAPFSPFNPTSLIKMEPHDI
Sequence of ETV5 (P41161 whole entry): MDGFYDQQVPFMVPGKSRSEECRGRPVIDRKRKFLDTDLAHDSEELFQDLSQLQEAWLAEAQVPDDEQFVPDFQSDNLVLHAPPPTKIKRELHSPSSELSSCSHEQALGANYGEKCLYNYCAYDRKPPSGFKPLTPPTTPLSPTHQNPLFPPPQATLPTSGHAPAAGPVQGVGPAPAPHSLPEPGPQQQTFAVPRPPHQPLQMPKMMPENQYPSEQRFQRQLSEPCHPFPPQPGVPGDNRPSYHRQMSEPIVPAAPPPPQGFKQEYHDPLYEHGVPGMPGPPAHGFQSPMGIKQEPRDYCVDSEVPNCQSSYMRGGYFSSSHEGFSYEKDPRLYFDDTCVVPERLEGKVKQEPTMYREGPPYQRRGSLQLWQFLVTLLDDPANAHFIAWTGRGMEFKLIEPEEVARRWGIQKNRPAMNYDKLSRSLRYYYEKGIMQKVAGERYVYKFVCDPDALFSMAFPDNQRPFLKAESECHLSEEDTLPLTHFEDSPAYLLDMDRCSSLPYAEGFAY
Sequence of ELF1 (P32519 whole entry): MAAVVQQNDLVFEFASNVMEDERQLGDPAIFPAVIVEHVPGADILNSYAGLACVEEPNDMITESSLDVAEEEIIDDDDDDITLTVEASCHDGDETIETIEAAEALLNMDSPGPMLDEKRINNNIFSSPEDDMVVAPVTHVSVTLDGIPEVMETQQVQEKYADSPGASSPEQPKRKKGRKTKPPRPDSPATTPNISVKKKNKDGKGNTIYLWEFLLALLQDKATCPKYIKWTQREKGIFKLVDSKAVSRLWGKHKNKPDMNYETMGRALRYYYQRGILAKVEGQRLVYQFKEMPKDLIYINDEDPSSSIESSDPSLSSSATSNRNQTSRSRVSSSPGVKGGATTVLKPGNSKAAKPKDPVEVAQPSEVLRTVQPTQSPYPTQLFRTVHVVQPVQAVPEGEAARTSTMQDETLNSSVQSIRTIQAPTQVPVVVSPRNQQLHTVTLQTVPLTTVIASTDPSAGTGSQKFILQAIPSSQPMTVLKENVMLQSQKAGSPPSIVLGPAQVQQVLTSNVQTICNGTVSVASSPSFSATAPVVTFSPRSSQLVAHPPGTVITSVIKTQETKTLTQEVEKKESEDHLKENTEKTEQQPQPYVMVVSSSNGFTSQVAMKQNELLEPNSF
Sequence of HSF1 (Q00613 whole entry): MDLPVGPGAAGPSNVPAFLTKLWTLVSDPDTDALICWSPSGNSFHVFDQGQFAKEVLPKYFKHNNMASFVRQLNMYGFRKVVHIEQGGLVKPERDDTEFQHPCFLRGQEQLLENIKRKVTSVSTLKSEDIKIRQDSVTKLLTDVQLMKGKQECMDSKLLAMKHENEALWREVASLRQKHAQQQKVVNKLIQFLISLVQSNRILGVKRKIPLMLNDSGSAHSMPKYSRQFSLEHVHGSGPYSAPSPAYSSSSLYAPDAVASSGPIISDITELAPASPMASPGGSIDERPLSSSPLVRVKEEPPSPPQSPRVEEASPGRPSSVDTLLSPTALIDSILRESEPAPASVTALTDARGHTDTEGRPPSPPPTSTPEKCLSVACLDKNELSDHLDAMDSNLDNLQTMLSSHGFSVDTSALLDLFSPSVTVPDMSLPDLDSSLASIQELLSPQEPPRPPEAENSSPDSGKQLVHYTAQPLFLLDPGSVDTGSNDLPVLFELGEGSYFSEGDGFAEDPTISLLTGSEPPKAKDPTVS
Sequence of SPIB (Q01892 whole entry): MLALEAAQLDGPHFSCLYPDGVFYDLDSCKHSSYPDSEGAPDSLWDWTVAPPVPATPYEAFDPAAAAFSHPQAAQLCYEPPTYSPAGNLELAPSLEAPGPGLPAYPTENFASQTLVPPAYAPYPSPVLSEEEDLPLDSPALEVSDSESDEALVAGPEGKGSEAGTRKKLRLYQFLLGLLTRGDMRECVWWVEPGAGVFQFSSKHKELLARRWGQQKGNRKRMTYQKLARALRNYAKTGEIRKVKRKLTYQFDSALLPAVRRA

With CCGATC, the binding signal with FLI1 is 1.38 fold enrichment (6-mer frequency, TF over GST control); in the assay with ELK1, 1.25 fold enrichment (6-mer frequency, TF over GST control); with GABPA, 1.21 fold enrichment (6-mer frequency, TF over GST control); with ERG, 1.24 fold enrichment (6-mer frequency, TF over GST control); in the assay with ELF1, 1.28 fold enrichment (6-mer frequency, TF over GST control); with EHF, 1.24 fold enrichment (6-mer frequency, TF over GST control). Moreover, the binding signal is 1.18 fold enrichment (6-mer frequency, TF over GST control) with SPI1; 1.17 fold enrichment (6-mer frequency, TF over GST control) in the assay with SPIB; 1.17 fold enrichment (6-mer frequency, TF over GST control) with ELK3; 1.24 fold enrichment (6-mer frequency, TF over GST control) with FEV; 1.25 fold enrichment (6-mer frequency, TF over GST control) in the assay with ETV5; 1.23 fold enrichment (6-mer frequency, TF over GST control) in the assay with HSF1. For the same sequence, the binding signal was 1.27 fold enrichment (6-mer frequency, TF over GST control) with SPIC; 1.2 fold enrichment (6-mer frequency, TF over GST control) in the assay with ELF4; 1.13 fold enrichment (6-mer frequency, TF over GST control) in the assay with ELK4; 1.19 fold enrichment (6-mer frequency, TF over GST control) in the assay with ETV2; 1.4 fold enrichment (6-mer frequency, TF over GST control) with ELF3; 1.36 fold enrichment (6-mer frequency, TF over GST control) in the assay with CRX. For the same sequence, the binding signal in the assay with ETV1 was 1.12 fold enrichment (6-mer frequency, TF over GST control).
